# Screening data: PubChem BioAssay, Broad Institute
# MITF TRPM1 HTS – activators of MITF-driven TRPM1 promoter reporter, primary screen, cell-based, SK-MEL-5, luciferase, single point; SK-MEL-5 TRPM1-promoter luciferase, 24 h; % of positive control, neutral wells = 0; activation, % at 12.5 µM; 0.75% of 300,000 active;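 active = mean activation of at least 80% with every replicate also reaching 80%; inconclusive = mean reaches 80% but some replicate falls short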;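 also: 0% = neutral control wells and 100% = parthenolide positive control wells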
# AF4-AF9 inh – inhibitors of AF4 peptide binding to AF9, primary screen, biochemical, AlphaScreen, biotin-AF4 peptide, FLAG-AF9, single point. inhibition, % at 10 µM. 0.47% of 350,000 active. Protein AF-9 (Homo sapiens), P42568;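 active = every replicate reaching a set inhibition limit, whatever the replicate mean, cut at about 25% in these data; inconclusive = mean inhibition reaches that limit but some replicates miss it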;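 also: 0% = plate neutral control median and 100% = total signal loss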
# Target sequence (P42568 whole entry, looked up): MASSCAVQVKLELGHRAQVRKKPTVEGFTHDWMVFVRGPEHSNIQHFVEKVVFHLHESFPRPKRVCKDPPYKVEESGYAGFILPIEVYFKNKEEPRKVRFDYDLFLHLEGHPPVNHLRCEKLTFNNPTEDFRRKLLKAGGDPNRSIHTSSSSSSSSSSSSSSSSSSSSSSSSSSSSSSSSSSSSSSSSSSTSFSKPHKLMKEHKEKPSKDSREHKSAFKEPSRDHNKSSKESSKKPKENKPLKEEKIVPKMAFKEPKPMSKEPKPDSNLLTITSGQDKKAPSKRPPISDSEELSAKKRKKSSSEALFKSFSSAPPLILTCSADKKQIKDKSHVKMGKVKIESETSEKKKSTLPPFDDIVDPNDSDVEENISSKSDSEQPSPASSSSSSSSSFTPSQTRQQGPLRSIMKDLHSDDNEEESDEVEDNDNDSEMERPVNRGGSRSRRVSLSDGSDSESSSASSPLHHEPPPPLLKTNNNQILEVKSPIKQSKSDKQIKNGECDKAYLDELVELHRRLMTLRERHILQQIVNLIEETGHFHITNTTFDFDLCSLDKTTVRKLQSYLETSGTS
# esBAF inh – Bmi1 luciferase reporter increase in mESCs, primary screen, esBAF inhibitor project, mouse ES cells, Bmi1 luciferase knock-in, single point. 2% of 350,000 active. AID 602393, 2012. reporter increase, % at 12.5 µM. 24 h; 100% = twice the neutral-well signal; in the data active = activation above about 40%; inconclusive = no clear call, values can overlap the other calls;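 also: 0% = median of the plate's neutral control wells and 100% = double that signal; a rise in the Bmi1 reporter signal indicates esBAF inhibition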
# Wnt bcat act – Wnt/beta-catenin pathway activators, primary screen, cell-based, plate reader, single point; 1.2% of 300,000 active; Wnt/beta-catenin reporter cell assay, activator; activation, % at 9.35 µM; in the data active = activation above about 30%, passing the limit was not always enough; inconclusive = no clear call, values can overlap the other calls;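 also: 0% = neutral control wells and 100% = positive control wells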
# Ecoli rRNA inh – reduced GFP signal of wild-type E. coli, primary screen, bacterial rRNA inhibitor project, GFP/RFP fluorescence, OD600, single point; E. coli WT GFP vs humanized-ribosome RFP mutants, 24 h; stronger effect = lower value; DMSO median 0, no signal -100; GFP signal change (wild-type ribosome), % (test concentration not listed); 1.6% of 350,000 active;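 active = significant combined selectivity score with lowered wild-type GFP, culture density cut under 30%, mutant RFP and density less affected; inactive = any of these conditions unmet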
# An asterisk follows results filed as active; ? = inconclusive; . = no result given. Compounds with a hit are over-represented: about 3.7% of the library has one in this group of screens.
SMILES,MITF TRPM1 HTS,AF4-AF9 inh,esBAF inh,Wnt bcat act,Ecoli rRNA inh
COC(C(=O)N1CCC(n2nccc2NC(=O)C2CC2)CC1)c1ccccc1 (stereo not drawn),47,-5,44*,17,5
COc1cccc(-c2ocnc2C(=O)Nc2ccc(N3CCOCC3)cc2N2CCOCC2)c1,-5,35*,-3,-3,-8
NCCCC[C@H](N)c1nnc([C@H](CCC(=O)O)NC(=O)C2CCNCC2)o1,18,28*,-1,-1,-2
C[C@H](CO)N1C[C@H](C)[C@H](CN(C)Cc2ccncc2)OCCCC[C@H](C)Oc2ccc(NC(=O)Nc3ccc4c(c3)OCO4)cc2C1=O,.,6,73*,.,-8
CC(=O)Nc1cc(C(=O)c2ccccc2)ccc1N1CCOCC1,.,.,8,.,.
O=C(C1CC1)N1[C@H](CO)[C@H](c2ccccc2)C12CN(CCC(F)(F)F)C2,.,1,.,.,1
Cc1cc(C(=O)Nc2ccc3c(c2)C(=O)N(C)[C@@H]2CC[C@@H](CC(=O)NCc4ccc(-c5ccccc5)cc4)O[C@@H]2CO3)no1,.,0,10,.,0
Cc1cc(Br)ccc1OCC(=O)NC1CCCC1,12,0,52*,1,-5
CCNC(=O)Nc1ccc2c(c1)C(=O)N(C)[C@H]1CC[C@@H](CC(=O)NCc3cccc(F)c3)O[C@H]1CO2,.,.,5,.,-2
O=C(Nc1ccc(Cl)c(-c2nc3ccccc3[nH]2)c1)c1ccc2c(c1)OCO2,7,.,.,0,.
O=C(Nc1ccccc1C(F)(F)F)c1cc2ccccc2o1,56,3,52*,14,5
COCCN(CCOC)C(=O)c1ccc(SCc2ccc(C)cc2)c([N+](=O)[O-])c1,-2,-4,.,-2,-2
C[C@H]1CN([C@@H](C)CO)S(=O)(=O)c2ccc(C#CCN(C)C)cc2O[C@H]1CN(C)Cc1ccccn1,.,-2,-1,.,-1
CCNC(=S)Nc1cccc(S(=O)(=O)Nc2ccccc2OC)c1,7,9,-7,33*,-2
COc1ccccc1C(=O)Nc1cccc(SC)c1,9,.,.,23,.
Fc1ccc2cc(-c3cccnc3)ncc2c1,35,-2,50*,7,2
O=[N+]([O-])c1cccc(-c2nnn(C34CC5CC(CC(C5)C3)C4)n2)c1,71,.,50*,.,.
CC(=O)Nc1ccc(N/C=C/C(=O)c2ccc(Br)cc2)cc1,47,.,34,.,.
Cc1nc(-c2cc(C#N)c(Sc3ccc(Cl)cc3Cl)nc2C)cs1,-3,-4,-3,-2,-4
CCO[C@@H]1OC(C(=O)NCc2ccccc2)=C[C@H](c2ccccc2)[C@H]1CCCO,6,-4,5,-3,5
N#CC(=C1CCCC1)c1nc(-c2ccccc2)cs1,121*,.,.,.,.
COc1ccc(S(=O)(=O)Nc2ccc3c(c2)C(=O)N([C@H](C)CO)C[C@H](C)[C@@H](CN(C)Cc2ccc4c(c2)OCO4)OCCCC[C@H](C)O3)cc1,.,2,-1,.,1
C/C(CC1CC(COCC(C)C)OC1=O)=N\Nc1nc(-c2ccccc2)cs1 (stereo not drawn),-10,.,0,.,.
CC(OC(=O)c1ccc(Br)c(S(=O)(=O)N2CCOCC2)c1)C(=O)NC1CCCCC1C (stereo not drawn),-5,-1,0,9,-6
CC(C)c1ccc2nc(N)sc2c1,92*,1,-5,11,-4
SMILES,MITF TRPM1 HTS,AF4-AF9 inh,esBAF inh,Wnt bcat act,Ecoli rRNA inh
CC(=O)N1[C@H](CO)[C@H]2c3ccccc3N(S(=O)(=O)c3cccc(C)c3)C[C@H]21,.,-3,-3,.,-3
COc1ccc(OCc2cc(C(=O)NCC3CCOCC3)no2)c(Cl)c1,31,-35,55*,14,-3
COc1ccc(-c2cc(NC=O)c3ncc(-c4cccc(C(=O)N(C)C)c4)n3c2)cn1,.,1,-1,-8,2
Cc1cccc(NS(=O)(=O)c2c(C(=O)N3CCCC3)c(C)n(C)c2C)c1,-10,0,1,2,10
Cc1ccc2c(COC(=O)c3ccccc3Br)cc(=O)oc2c1,118*,-2,54*,1,5
COc1ccc(C(=O)O)cc1S(=O)(=O)Nc1cc(C(F)(F)F)ccc1N1CCCCC1,.,-5,-5,-1,-25*
COc1ccc(OCc2cc(C(=O)N(C)Cc3nccn3C)no2)c2ccccc12,-28,14,0,-2,-14
CN(C)N1C(=O)CC(N2CCCCC2)C1=O (stereo not drawn),-4,0,3,1,-31*
Cc1ccccc1NC(=O)c1ccco1,-5,-1,-5,-1,19
COCCn1nnnc1C(c1ccccn1)N1CCN(c2cc(C)ccc2C)CC1 (stereo not drawn),-13,9,-4,.,11
C[C@@H]1CN([C@H](C)CO)C(=O)c2cccc(NS(=O)(=O)c3ccc(F)cc3)c2O[C@@H]1CN(C)C(=O)Nc1ccc2c(c1)OCO2,.,5,11,.,1
COc1c2ccoc2nc2c(OC)cccc12,-1,0,3,6,-22*
COc1ccc(NC(=O)Cc2ccccc2F)cc1S(=O)(=O)N1CCCCC1,2,1,45*,4,-6
CSc1ccccc1OCc1cc(C(=O)N(C)C(C)c2ccccn2)no1 (stereo not drawn),5,1,0,-1,-7
CCCNC(=O)N1[C@@H](CO)[C@H](c2ccccc2)C12CN(C(=O)C1CCCCC1)C2,.,-1,.,.,2
Cc1ccc(C(C)(C)NC(=O)C2CCC(=O)N(CCCN3CCOCC3)C2)cc1 (stereo not drawn),-6,-2,1,1,2
Cc1ccc(OCCSc2ncnc3nc[nH]c23)cc1,90*,.,.,.,.
Cc1ccc(C(=O)N/C(=C\c2cccs2)C(=O)NC2CCCCC2)cc1,-15,4,5,1,-25*
COCC(=O)N1[C@H](C(=O)NCc2ccccc2F)[C@@H](CO)[C@@H]2Cn3c(cccc3=O)[C@@H]21,.,-2,2,.,-1
CNc1cc(-c2cc(OC)ccc2OC)ncn1,.,9,3,.,8
O=C(c1ccc(F)cc1)c1cc2ccccc2o1,?,.,64*,65*,.
Cn1c(N)c(C(=O)Nc2ccccc2F)sc1=S,.,.,.,4,-16
COc1ccc(Cc2nc3ccc(C(=O)NCc4cc(C)no4)cc3o2)cc1,91*,0,65*,7,6
Cc1ccc(C(=O)Nc2nc(=O)n(C(=O)c3ccccc3C)s2)cc1,22,.,60*,.,.
O=C(/C=C/c1cccs1)NCc1cccs1,.,.,.,43*,3
SMILES,MITF TRPM1 HTS,AF4-AF9 inh,esBAF inh,Wnt bcat act,Ecoli rRNA inh
CCOC(=O)C1CCCCN1Cc1ccc(F)cc1 (stereo not drawn),2,-23,3,-2,7
O=C(Nc1ccc(NC(=O)C2CC2)nc1)c1cccs1,57,.,36,.,.
O=C(Nc1ccccc1)C1CC(=O)N(Cc2ccccc2)C1 (stereo not drawn),-9,0,0,-2,18
COc1ccc(CN(C)C[C@@H]2OCCCC[C@H](C)Oc3ccc(NC(=O)C4CCCCC4)cc3C(=O)N([C@H](C)CO)C[C@H]2C)cc1,.,-3,-1,.,2
Cc1ccc(C(=O)Nc2ccc3c(c2)OCO3)cc1Cl,87*,-3,39,46*,18
C[C@H]1CCCCO[C@@H](CN(C)Cc2ccc(C(=O)O)cc2)[C@@H](C)CN([C@@H](C)CO)C(=O)c2cc(NS(=O)(=O)c3cccs3)ccc2O1,.,-3,1,.,3
